KB-3-1 cytotox – kills parental KB-3-1 adenocarcinoma cells; KB-3-1 viability, CellTiter-Glo ATP luminescence, 72 h; Potency, µM (top dose mostly 46.1 µM), hits mostly cytotoxic; 400,000 compounds, 1.4% hits; AID 1347075; further: potency means the concentration at half of the fitted maximal effect; on the % scale 0 is the no-effect control and ±100 the full control effect; nearly all actives have a fitted effect of over 60% in size
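Cytotoxicity in the drug-sensitive parental line KB-3-1 was scored as loss of CellTiter-Glo luminescence following 72 h incubation with compound. Values come from curve fitting of normalized concentration-response data.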
D3 antag – blocks the human D3 dopamine receptor. 360,000 compounds, 2.5% hits. D3R cells, DiscoveRx beta-arrestin luminescence, antagonist mode; active compounds read low. P35462. max response, negative = inhibition, %; in the data active means max response below about -50%; inconclusive means no clear call, values can overlap the other calls; further: on the % scale 0 is the no-effect control and ±100 the full control effect
Target sequence (P35462 whole entry, looked up): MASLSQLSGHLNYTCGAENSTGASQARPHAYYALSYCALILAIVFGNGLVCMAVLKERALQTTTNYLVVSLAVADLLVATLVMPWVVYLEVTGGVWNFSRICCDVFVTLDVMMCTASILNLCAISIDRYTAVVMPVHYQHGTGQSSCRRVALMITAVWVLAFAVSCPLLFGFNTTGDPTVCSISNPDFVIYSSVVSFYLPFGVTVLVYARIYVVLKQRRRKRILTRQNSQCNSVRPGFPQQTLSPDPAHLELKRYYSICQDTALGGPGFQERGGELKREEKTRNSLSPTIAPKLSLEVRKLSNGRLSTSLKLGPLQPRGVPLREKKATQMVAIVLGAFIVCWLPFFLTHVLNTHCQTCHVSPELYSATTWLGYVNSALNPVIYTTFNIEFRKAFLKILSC
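Cells plated overnight at 1500 cells/well, then exposed to library compounds with dopamine controls for 90 minutes at 37 degrees C. DiscoveRx reagent added for 30–60 minutes at room temperature; luminescence read, quantitative HTS format.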
SW480 rerep – induces DNA re-replication in SW480 colon adenocarcinoma cells; 340,000 compounds, 1.8% hits; Potency, µM (doses to about 46.1 µM), for the others: at the highest dose re-replication activation, hits mostly activators; SW480 DNA re-replication, Hoechst DNA content imaging, 48 h; further: potency means the concentration at half of the fitted maximal effect; % of control where 0% means no effect; nearly all actives have a fitted effect of over 55% in size
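Treated cells incubate 48 hr (37 C, 5% CO2), are stained 40 min with Hoechst, and nuclear fluorescence is enumerated; a rise in nuclei with high DNA signal marks re-replication.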
MCF10A rereplic – DNA re-replication induction in MCF 10a cells. AID 624296. MCF 10A DNA re-replication, Hoechst nuclear intensity, 48 h. 350,000 compounds, 2.9% hits. Potency, µM (series often up to 46.1 µM), inactives show at the top dose activity, positive = re-replication, actives largely listed as activators; further: potency means the concentration at half of the fitted maximal effect; % of control where 0% means no effect; nearly all actives have a fitted effect of over 50% in size
KB-V1 cytotox – KB-V1 MDR subline cytotoxicity | Potency, µM (top dose mostly 46.1 µM), most hits filed as cytotoxic | 400,000 compounds, 3.4% hits | KB-V1 MDR cells viability, CellTiter-Glo, 72 h; further: potency means the concentration at half of the fitted maximal effect; on the % scale 0 is the no-effect control and ±100 the full control effect; nearly all actives have a fitted effect of over 60% in size
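Luminescent ATP read-out (CellTiter-Glo, 10 min) measures survival of drug-selected KB-V1 MDR cells after 72 h, 37 degrees C compound exposure. Medium: phenol-red-free DMEM, 10% FBS. Values from fitted concentration-response curves.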
D3 ag – activates the human D3 dopamine receptor; P35462; max activation, %; D3R DiscoveRx beta-arrestin cells, luminescence, 90 min; 410,000 compounds, 0.58% hits; in the data active means max activation above about 30%; further: 0% is about no effect
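Agonist mode: compounds and dopamine controls were applied to plated cells for 90 min at 37 degrees C after an overnight attachment at 1500 cells/well. Luminescent read-out followed 30 - 60 minutes at room temperature with DiscoveRx detection reagent.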
* = called active by the depositor; [ ] = remark or other dose. Rows were chosen to be rich in hits. Some 8.9% of all compounds tested hit in one or more screens of this group. Unless noted, the call rests on the fitted dose curve; in most records, active means well fitted curve in the direction sought with a large enough effect; inconclusive means small, poorly fitted or top-dose-only effect, or another doubt; inactive means no such curve, though single readings can be large; an effect the other way counts as inactive or inconclusive.

Results for Cc1ccccc1NC(=O)c1ccccc1OCC(=O)Nc1ccc(Br)cc1 ?
KB-3-1 cytotox: inactive; KB-V1 cytotox: inactive

How did Cc1ccc2cccc(OC(=O)c3ccc4c(c3)OCCO4)c2n1 do in these assays?
KB-3-1 cytotox: inactive; D3 antag: -50.1*; SW480 rerep: inconclusive; MCF10A rereplic: inconclusive; KB-V1 cytotox: inactive; D3 ag: 2.1

What do the screens show for `Cc1ccc(C2C=C(c3ccccc3OC(F)F)Nc3ncnn32)cc1` (configuration not stated)?
KB-3-1 cytotox: inconclusive; D3 antag: 6.5; SW480 rerep: -205.5%; MCF10A rereplic: 13.5%; KB-V1 cytotox: 20.6µM*; D3 ag: 0.4

How did COc1cccc(-c2ccc(NC(=O)C3CCCN(Cc4cnc(C)n4C)C3)cc2)c1 (configuration not stated) do in these assays?
D3 antag: 6.2; SW480 rerep: -1.7%; MCF10A rereplic: inconclusive; D3 ag: -10.4

What do the screens show for `S=C(NCc1ccco1)NCC(c1ccco1)N1CCCCC1` (configuration not stated)?
KB-3-1 cytotox: inactive; D3 antag: -65.8*; SW480 rerep: inconclusive; MCF10A rereplic: 2.0%[9.22 µM]; KB-V1 cytotox: inactive; D3 ag: 0.2

What do the screens show for `O=C(Nc1cccc(C(F)(F)F)c1)c1noc2c1CCc1ccccc1-2`?
KB-3-1 cytotox: inactive; KB-V1 cytotox: inactive; D3 ag: -14.5

Results for Cn1nc(C(=O)NC2CCCN(Cc3ccccc3F)C2)c2ccccc2c1=O (configuration not stated) ?
KB-3-1 cytotox: inactive; D3 antag: 14.7; SW480 rerep: -21.7%; MCF10A rereplic: 6.0%; KB-V1 cytotox: inconclusive; D3 ag: -0.6

Results for C/C(=N\NC(=O)CN1CCN(Cc2ccccc2)CC1)c1cccs1 ?
KB-3-1 cytotox: inactive; D3 antag: -9.9; SW480 rerep: -7.6%; MCF10A rereplic: -7.1%; KB-V1 cytotox: inactive; D3 ag: -18.8

How did CCn1c(SCc2cc(=O)[nH]c3ccccc23)nc2c1c(=O)n(C)c(=O)n2C do in these assays?
KB-3-1 cytotox: inactive; D3 antag: -21.8; SW480 rerep: -12.7%; MCF10A rereplic: 4.2%; KB-V1 cytotox: 16.4µM*; D3 ag: -20.7

How did Cn1nc(-c2ccc(OCC(=O)Nc3cccc(C(F)(F)F)c3)cc2)c2ccccc2c1=O do in these assays?
KB-3-1 cytotox: inactive; KB-V1 cytotox: inactive; D3 ag: 1.6

How did O=c1c2ccccc2nc(SCc2cccc(F)c2)n1Cc1ccco1 do in these assays?
KB-3-1 cytotox: inconclusive; D3 antag: -24.3; SW480 rerep: -0.9%; MCF10A rereplic: inconclusive; KB-V1 cytotox: 7.31µM*; D3 ag: -12.3

Results for CCc1nnc(NC(=O)CSc2nccn2-c2ccc(OC)cc2)s1 ?
D3 ag: -18.4

How did CC1([N+](=O)[O-])COC2(CCCCC2)OC1 do in these assays?
KB-3-1 cytotox: inactive; D3 antag: -50.3*; SW480 rerep: 1.1%; MCF10A rereplic: -0.9%; KB-V1 cytotox: inactive; D3 ag: 82.7*

Results for CCC1CN(C(=O)Nc2cc(Cl)c(OC)cc2OC)c2ccccc2O1 (configuration not stated) ?
D3 ag: 0.3

What do the screens show for `COc1ccc(-c2n[nH]c(C)c2-c2ccc(Cl)cc2)c(O)c1`?
KB-3-1 cytotox: inconclusive; D3 antag: inconclusive; SW480 rerep: -0.7%; MCF10A rereplic: inconclusive; KB-V1 cytotox: inactive; D3 ag: -1.3

Results for OCCN=C1CCCc2c1[nH]c1ccc(Cl)cc21 ?
KB-3-1 cytotox: 2.06µM*; D3 antag: 9.6; SW480 rerep: -7.8%; MCF10A rereplic: 12.9%; KB-V1 cytotox: 0.731µM*; D3 ag: 5.5

Results for Cc1ccc(C(C)C)c(OCCNC(=O)c2cncc(Br)c2)c1 ?
KB-3-1 cytotox: inactive; D3 antag: -51.9*; SW480 rerep: 2.5%; MCF10A rereplic: inconclusive; KB-V1 cytotox: inconclusive; D3 ag: 2.7
